Laboratory results taken from the supplement of paper PMC8773631.
Where a name gives a salt, the structure may show the parent alone. ± gives the uncertainty stated by the source.

system: NCC-MFS5-C1; assay: cell viability relative to DMSO control; higher = less growth inhibition; details: 10 µM; treatment time: 3 days
Method: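 NCC-MFS5-C1 myxofibrosarcoma cells (1x10^4 per well, 384-well) were treated on day 2 with 10 µM of each drug. On day 5, viability was read by CCK-8 absorbance at 450 nm and normalised to the DMSO control (%), n = 2.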

SMILES	cell viability
Cc1ccc(NC(=O)c2ccc(CN3CCN(C)CC3)cc2)cc1Nc1nccc(-c2cccnc2)n1 [Imatinib Mesylate (STI571)]	69.6 ± 1.4%
Cc1ccc(S(=O)(=O)Nc2nc3ccccc3nc2Nc2ccc3nsnc3c2)cc1 [XL147 analog]	84.5 ± 6%
CCOc1cc(C(C)(C)C)ccc1C1=N[C@@](C)(c2ccc(Cl)cc2)[C@@](C)(c2ccc(Cl)cc2)N1C(=O)N1CCN(CCCS(C)(=O)=O)CC1	96 ± 5.5%
COc1cc2nccc(Oc3ccc(NC(=O)C4(C(=O)Nc5ccc(F)cc5)CC4)cc3)c2cc1OC [Cabozantinib malate (XL184)]	67.2 ± 21%
N#CC1(c2ccc(NC(=O)c3cccnc3NCc3ccncc3)cc2)CCCC1 [Apatinib]	80.9 ± 2%
Nc1nc2[nH]cc(CCc3ccc(C(=O)N[C@@H](CCC(=O)O)C(=O)O)cc3)c2c(=O)[nH]1 [Pemetrexed Disodium Hydrate]	80.7 ± 2.4%
CNC(=O)c1cc(Oc2ccc(NC(=O)Nc3ccc(Cl)c(C(F)(F)F)c3)cc2)ccn1 [Sorafenib]	64.2 ± 1.6%
NC(=O)NO [Hydroxyurea]	71.3 ± 11%
O=NN(CCCl)C(=O)NC1CCCCC1 [Lomustine]	84.1 ± 18%
Cc1ccc(-n2[nH]c(C)c(N=Nc3cccc(-c4cccc(C(=O)O)c4)c3O)c2=O)cc1C [Eltrombopag Olamine]	111 ± 5.6%
O=C1NC(=O)[C@@H](c2cn3c4c(cccc24)CCC3)[C@@H]1c1c[nH]c2ccccc12 [Tivantinib (ARQ 197)]	48.3 ± 1.5%
N=C(N)NC(=N)N1CCOCC1 [Moroxydine HCl]	91.2 ± 3.7%
Nc1[nH]cnc2ncnc1-2 [Adenine HCl]	98.1 ± 6.5%
Cc1cn(-c2cc(NC(=O)c3ccc(C)c(Nc4nccc(-c5cccnc5)n4)c3)cc(C(F)(F)F)c2)cn1 [Nilotinib (AMN-107)]	57.2 ± 3.6%
O=P(O)(O)C(O)(Cn1ccnc1)P(=O)(O)O [Zoledronic Acid]	84.5 ± 7.6%
CCCCNC(=O)NS(=O)(=O)c1ccc(C)cc1 [Tolbutamide]	82.5 ± 3.6%
Nc1cccc2c1CN(C1CCC(=O)NC1=O)C2=O (stereo not given) [Lenalidomide]	105 ± 4.7%
S=C(NCc1ccc2c(c1)OCO2)N1CCN(c2ncnc3c2oc2ccccc23)CC1 [Amuvatinib (MP-470)]	86.1 ± 9%
Cc1ccc(NC(=O)c2ccc(CN3CC[C@H](N(C)C)C3)c(C(F)(F)F)c2)cc1Nc1nccc(-c2cncnc2)n1 [Bafetinib (INNO-406)]	2.79 ± 1.9%
O=C(O)C1=CO[C@@H](O[C@@H]2O[C@H](CO)[C@@H](O)[C@H](O)[C@H]2O)[C@@H]2C(CO)=CC[C@H]12 [Geniposidic acid]	85.8 ± 4.8%

SMILES	cell viability
Nc1nc(Cl)nc2c1ncn2[C@@H]1O[C@H](CO)[C@@H](O)[C@@H]1F [Clofarabine]	98.8 ± 21%
C=CC(=O)Nc1cccc(Nc2nc(Nc3ccc(N4CCN(C(C)=O)CC4)cc3OC)ncc2C(F)(F)F)c1 [Rociletinib (CO-1686, AVL-301)]	54.97 ± 0.41%
COc1cccc2c1C(=O)c1c(O)c3c(c(O)c1C2=O)C[C@@](O)(C(C)=O)C[C@@H]3O[C@H]1C[C@H](N)[C@H](O)[C@H](C)O1 [Daunorubicin HCl]	14.4 ± 6.7%
CC/C(=C(/CC)c1ccc(O)cc1)c1ccc(O)cc1 [Diethylstilbestrol]	87.8 ± 22%
COc1c2ccoc2cc2oc(=O)ccc12 [Bergapten]	105 ± 18%
CCN(CC)CCNC(=O)c1c(C)[nH]c(/C=C2\C(=O)Nc3ccc(F)cc32)c1C [Sunitinib Malate]	7.73 ± 5.5%
COc1cc(Nc2ncc(F)c(Nc3ccc4c(n3)N(COP(=O)(O)O)C(=O)C(C)(C)O4)n2)cc(OC)c1OC [Fostamatinib (R788)]	29.5 ± 0.8%
CC(=O)Oc1ccccc1C(=O)O [Aspirin]	81.4 ± 1.1%
CC[C@@H]1/C=C(\C)C[C@H](C)C[C@H](OC)[C@H]2O[C@@](O)(C(=O)C(=O)N3CCCC[C@H]3C(=O)O[C@H](/C(C)=C/[C@@H]3CC[C@H](Cl)[C@H](OC)C3)[C@H](C)[C@@H](O)CC1=O)[C@H](C)C[C@@H]2OC [Pimecrolimus]	41.3 ± 5.4%
CC(C)(OCc1nn(Cc2ccccc2)c2ccccc12)C(=O)O [Bindarit]	85.93 ± 0.83%
O=C(O)C1(C(=O)O)CCC1.[NH2-].[NH2-].[Pt+2] [Carboplatin]	83.7 ± 2.2%
CN(C)c1nc(N(C)C)nc(N(C)C)n1 [Altretamine]	103 ± 3.1%
COc1cc2nccc(Oc3ccc(NC(=O)NC4CC4)c(Cl)c3)c2cc1C(N)=O [Lenvatinib (E7080)]	75.4 ± 0.93%
COc1cccc2c1C(=O)c1c(O)c3c(c(O)c1C2=O)C[C@@](O)(C(=O)CO)C[C@@H]3O[C@H]1C[C@H](N)[C@H](O)[C@H](C)O1 [Doxorubicin (Adriamycin)]	37.47 ± 0.32%
C[C@@]12C[C@@]3(O)O[C@@H](O1)[C@]1(COC(=O)c4ccccc4)[C@H]3C[C@@]12O[C@@H]1O[C@H](CO)[C@@H](O)[C@H](O)[C@H]1O [Paeoniflorin]	83.6 ± 1.2%
FC(F)(F)c1ccc(/C=C/c2nc(COc3ccc(CCCCn4ccnn4)cc3)co2)cc1 [Mubritinib (TAK 165)]	96 ± 3.5%
CCCCC1C(=O)N(c2ccccc2)N(c2ccccc2)C1=O [Phenylbutazone]	72.5 ± 5.7%
COC(=O)C[C@](O)(CCCC(C)(C)O)C(=O)O[C@@H]1C(OC)=C[C@]23CCCN2CCc2cc4c(cc2[C@H]13)OCO4 [Homoharringtonine]	54 ± 5.4%
Cn1nnc2c(C(N)=O)ncn2c1=O [Temozolomide]	99.4 ± 23%
Cc1nc(NC(=O)N2CCC[C@H]2C(N)=O)sc1-c1ccnc(C(C)(C)C(F)(F)F)c1 [Alpelisib]	92.6 ± 1%
